# Tests used:
# Test in all cases: DAPPL (digital affinity profiling via proximity ligation, sequencing); 10 mM Tris-HCl pH 7.5, 50 mM NaCl, 1 mM DTT, 4% glycerol, room temperature, 30 min; GST-TFs on glutathione beads, 16-mer random dsDNA library, 0.1% formaldehyde crosslink after washing; high values mean tight binding
# FLI1 = molecular target: T1, FLI1 (Homo sapiens, UniProt Q01543 1-452); conditions: protein: recombinant; tags: N-terminal GST; dsDNA, one strand shown
# T1 sequence: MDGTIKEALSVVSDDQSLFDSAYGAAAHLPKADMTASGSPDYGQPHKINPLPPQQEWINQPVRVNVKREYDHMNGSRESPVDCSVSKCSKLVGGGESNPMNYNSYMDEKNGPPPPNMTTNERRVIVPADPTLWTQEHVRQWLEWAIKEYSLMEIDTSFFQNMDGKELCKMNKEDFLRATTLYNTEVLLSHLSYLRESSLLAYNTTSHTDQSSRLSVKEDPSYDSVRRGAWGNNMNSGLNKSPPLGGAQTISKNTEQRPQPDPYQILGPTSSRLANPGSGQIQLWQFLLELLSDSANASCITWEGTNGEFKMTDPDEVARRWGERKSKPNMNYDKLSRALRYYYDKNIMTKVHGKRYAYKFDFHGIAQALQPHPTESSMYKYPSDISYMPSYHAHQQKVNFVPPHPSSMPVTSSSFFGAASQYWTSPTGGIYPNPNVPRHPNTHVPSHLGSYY
# How it was run: (§1)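 A tag-only sample was pooled with DNA-barcoded human transcription factors that had been expressed in yeast as GST fusions and captured on glutathione beads. The pools were incubated for 30 min at room temperature with 200 nmole of a random double-stranded 16-mer DNA library in Tris/NaCl/DTT/glycerol buffer, then washed, crosslinked with 0.1% formaldehyde, proximity-ligated (BsaI/T4 ligase, 1 h, 37 °C), PCR-amplified and sequenced on an Illumina NextSeq500. Binding signal is each hexamer's read frequency for a factor divided by its frequency for the tag-only sample.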
# ELK1 = molecular target: T2, ELK1 (Homo sapiens, UniProt P19419 1-428); conditions: protein: recombinant; tags: N-terminal GST; dsDNA, one strand shown
# T2 sequence: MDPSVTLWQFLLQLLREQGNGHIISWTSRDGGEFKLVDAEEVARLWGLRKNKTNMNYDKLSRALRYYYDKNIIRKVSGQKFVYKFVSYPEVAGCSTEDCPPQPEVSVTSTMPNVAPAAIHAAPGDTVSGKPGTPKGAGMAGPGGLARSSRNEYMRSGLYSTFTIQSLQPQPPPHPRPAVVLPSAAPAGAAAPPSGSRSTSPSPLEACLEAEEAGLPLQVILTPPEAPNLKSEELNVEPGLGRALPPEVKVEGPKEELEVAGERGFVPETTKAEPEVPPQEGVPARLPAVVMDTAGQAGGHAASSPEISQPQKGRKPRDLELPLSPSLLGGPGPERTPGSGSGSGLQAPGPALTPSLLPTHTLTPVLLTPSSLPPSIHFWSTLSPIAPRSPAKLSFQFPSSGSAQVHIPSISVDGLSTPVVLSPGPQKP
# How it was run: as §1
# GABPA = molecular target: T3, GABPA (Homo sapiens, UniProt Q06546 1-454); conditions: protein: recombinant; tags: N-terminal GST; dsDNA, one strand shown
# T3 sequence: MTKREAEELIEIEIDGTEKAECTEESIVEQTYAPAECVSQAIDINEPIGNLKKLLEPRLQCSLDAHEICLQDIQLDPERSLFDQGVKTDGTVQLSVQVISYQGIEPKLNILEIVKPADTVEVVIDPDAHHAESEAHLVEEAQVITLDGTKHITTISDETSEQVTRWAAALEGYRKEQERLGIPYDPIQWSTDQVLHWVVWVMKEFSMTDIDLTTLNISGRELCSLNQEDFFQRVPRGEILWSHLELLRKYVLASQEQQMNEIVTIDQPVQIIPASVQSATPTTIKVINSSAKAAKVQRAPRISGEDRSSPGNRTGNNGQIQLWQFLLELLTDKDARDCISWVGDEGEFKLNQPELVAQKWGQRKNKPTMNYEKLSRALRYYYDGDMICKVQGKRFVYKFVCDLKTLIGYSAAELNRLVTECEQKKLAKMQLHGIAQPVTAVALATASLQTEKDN
# How it was run: as §1
# ERG = molecular target: T4, ERG (Homo sapiens, UniProt P11308 1-479); conditions: protein: recombinant; tags: N-terminal GST; dsDNA, one strand shown
# T4 sequence: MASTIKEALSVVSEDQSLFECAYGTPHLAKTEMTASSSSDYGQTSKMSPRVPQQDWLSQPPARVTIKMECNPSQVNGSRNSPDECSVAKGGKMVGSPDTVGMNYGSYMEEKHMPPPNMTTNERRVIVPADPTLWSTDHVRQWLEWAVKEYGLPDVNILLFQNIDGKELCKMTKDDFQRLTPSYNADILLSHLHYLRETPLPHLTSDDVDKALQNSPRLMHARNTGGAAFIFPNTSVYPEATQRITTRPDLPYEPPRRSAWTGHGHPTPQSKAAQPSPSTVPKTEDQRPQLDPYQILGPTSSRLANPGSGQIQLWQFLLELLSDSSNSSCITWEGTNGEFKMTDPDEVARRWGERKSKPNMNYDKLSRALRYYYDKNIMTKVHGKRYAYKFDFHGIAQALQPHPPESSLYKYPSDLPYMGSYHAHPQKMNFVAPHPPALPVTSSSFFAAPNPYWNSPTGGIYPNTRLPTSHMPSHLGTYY
# How it was run: as §1
# ELF1 = ELF1 (Homo sapiens, UniProt P32519 1-619); conditions: protein: recombinant; tags: N-terminal GST; dsDNA, one strand shown
# Chain of ELF1 (P32519 whole entry): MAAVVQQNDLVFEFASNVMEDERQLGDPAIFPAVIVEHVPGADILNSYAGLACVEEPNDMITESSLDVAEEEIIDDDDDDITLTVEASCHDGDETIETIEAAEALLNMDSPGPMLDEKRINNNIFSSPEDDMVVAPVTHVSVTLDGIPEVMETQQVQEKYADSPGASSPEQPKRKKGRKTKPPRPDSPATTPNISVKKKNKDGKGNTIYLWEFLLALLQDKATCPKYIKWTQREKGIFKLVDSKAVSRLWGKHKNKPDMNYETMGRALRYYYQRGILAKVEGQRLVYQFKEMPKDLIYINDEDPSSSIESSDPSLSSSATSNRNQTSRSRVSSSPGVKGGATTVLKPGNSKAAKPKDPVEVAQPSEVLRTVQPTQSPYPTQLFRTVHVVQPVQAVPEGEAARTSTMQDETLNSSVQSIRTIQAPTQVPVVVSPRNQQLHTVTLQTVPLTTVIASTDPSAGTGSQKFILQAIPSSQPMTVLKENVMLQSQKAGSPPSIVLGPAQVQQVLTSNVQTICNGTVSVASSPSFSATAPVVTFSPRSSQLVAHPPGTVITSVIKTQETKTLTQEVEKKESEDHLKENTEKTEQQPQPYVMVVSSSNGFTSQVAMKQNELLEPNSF
# How it was run: as §1
# EHF = molecular target: T5, EHF (Homo sapiens, UniProt Q9NZC4 1-300); conditions: protein: recombinant; tags: N-terminal GST; dsDNA, one strand shown
# T5 sequence: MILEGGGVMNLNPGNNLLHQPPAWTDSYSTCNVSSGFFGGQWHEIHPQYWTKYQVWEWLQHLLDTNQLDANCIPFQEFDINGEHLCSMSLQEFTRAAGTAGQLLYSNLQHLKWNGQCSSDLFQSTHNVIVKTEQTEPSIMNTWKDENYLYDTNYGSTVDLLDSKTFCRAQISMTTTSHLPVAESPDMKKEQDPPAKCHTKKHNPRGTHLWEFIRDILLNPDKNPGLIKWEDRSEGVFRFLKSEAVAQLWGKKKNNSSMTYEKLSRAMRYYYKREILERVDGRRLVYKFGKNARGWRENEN
# How it was run: as §1
# SPI1 = SPI1 (Homo sapiens, UniProt P17947 1-270); conditions: protein: recombinant; tags: N-terminal GST; dsDNA, one strand shown
# How it was run: as §1
# SPIB = SPIB (Homo sapiens, UniProt Q01892 1-262); conditions: protein: recombinant; tags: N-terminal GST; dsDNA, one strand shown
# Chain of SPIB (Q01892 whole entry): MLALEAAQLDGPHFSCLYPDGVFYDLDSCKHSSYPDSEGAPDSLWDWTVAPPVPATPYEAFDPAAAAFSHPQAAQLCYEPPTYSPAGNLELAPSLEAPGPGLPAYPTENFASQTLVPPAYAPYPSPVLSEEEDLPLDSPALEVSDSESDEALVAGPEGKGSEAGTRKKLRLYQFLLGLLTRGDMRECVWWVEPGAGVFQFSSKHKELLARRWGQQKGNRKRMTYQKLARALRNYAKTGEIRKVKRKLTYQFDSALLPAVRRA
# How it was run: as §1
# ELK3 = molecular target: T6, ELK3 (Homo sapiens, UniProt P41970 1-407); conditions: protein: recombinant; tags: N-terminal GST; dsDNA, one strand shown
# T6 sequence: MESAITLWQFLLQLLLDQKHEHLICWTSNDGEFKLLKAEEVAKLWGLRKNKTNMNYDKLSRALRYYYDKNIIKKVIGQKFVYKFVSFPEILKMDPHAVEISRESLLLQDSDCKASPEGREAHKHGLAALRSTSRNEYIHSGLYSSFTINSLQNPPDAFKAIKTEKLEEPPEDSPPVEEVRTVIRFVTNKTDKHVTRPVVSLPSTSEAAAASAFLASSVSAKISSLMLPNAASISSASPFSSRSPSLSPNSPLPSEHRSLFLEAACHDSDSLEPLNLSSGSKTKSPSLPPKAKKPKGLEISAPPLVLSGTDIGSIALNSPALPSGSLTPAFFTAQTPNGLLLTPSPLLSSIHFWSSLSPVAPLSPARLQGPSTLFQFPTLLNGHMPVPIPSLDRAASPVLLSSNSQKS
# How it was run: as §1
# FEV = molecular target: T7, FEV (Homo sapiens, UniProt Q99581 1-238); conditions: protein: recombinant; tags: N-terminal GST; dsDNA, one strand shown
# T7 sequence: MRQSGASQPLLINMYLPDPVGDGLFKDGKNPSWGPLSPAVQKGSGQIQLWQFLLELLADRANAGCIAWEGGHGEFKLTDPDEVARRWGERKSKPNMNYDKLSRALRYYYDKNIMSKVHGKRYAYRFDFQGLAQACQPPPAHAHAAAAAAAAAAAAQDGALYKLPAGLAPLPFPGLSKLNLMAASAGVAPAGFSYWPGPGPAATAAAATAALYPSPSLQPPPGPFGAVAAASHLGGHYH
# How it was run: as §1
# ETV5 = ETV5 (Homo sapiens, UniProt P41161 1-510); conditions: protein: recombinant; tags: N-terminal GST; dsDNA, one strand shown
# Chain of ETV5 (P41161 whole entry): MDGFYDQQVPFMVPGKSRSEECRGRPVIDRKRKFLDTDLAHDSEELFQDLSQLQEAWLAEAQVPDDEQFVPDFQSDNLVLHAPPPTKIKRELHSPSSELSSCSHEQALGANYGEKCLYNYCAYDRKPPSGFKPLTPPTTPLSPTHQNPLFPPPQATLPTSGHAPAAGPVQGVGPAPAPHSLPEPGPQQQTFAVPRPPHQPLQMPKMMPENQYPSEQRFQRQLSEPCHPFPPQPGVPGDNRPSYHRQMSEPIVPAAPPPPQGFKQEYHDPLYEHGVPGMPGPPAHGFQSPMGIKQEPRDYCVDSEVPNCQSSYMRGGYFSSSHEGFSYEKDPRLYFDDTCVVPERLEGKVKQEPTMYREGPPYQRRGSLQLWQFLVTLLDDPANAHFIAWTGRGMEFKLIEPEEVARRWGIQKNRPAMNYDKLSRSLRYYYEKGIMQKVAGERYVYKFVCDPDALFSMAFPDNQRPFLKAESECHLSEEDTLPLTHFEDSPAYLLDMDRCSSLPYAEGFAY
# How it was run: as §1
# HSF1 = HSF1 (Homo sapiens, UniProt Q00613 1-529); conditions: protein: recombinant; tags: N-terminal GST; chain copies: 3; dsDNA, one strand shown
# Chain of HSF1 (Q00613 whole entry): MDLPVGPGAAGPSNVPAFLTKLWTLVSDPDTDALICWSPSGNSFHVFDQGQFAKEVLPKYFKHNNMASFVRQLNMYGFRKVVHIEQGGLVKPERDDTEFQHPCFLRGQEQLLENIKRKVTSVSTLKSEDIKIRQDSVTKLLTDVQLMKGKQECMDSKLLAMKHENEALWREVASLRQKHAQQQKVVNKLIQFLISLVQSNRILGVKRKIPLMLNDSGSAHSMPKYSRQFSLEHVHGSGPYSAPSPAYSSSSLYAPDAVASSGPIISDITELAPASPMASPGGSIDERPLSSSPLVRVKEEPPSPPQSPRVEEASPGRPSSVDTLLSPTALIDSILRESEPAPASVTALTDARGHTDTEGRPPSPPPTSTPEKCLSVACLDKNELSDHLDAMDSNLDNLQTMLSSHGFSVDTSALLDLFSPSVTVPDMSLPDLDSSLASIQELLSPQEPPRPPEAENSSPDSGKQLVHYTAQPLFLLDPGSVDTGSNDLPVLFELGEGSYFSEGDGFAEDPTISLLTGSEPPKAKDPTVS
# How it was run: as §1
# SPIC = molecular target: T8, SPIC (Homo sapiens, UniProt Q8N5J4 1-248); conditions: protein: recombinant; tags: N-terminal GST; dsDNA, one strand shown
# T8 sequence: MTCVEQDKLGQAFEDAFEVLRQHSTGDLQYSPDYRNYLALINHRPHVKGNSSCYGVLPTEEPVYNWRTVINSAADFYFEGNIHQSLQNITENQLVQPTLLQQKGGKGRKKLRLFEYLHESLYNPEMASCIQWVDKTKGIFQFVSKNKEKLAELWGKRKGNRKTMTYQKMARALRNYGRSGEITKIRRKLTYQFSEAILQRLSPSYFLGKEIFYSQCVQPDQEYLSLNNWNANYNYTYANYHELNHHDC
# How it was run: as §1
# ELF4 = ELF4 (Homo sapiens, UniProt Q99607 1-663); conditions: protein: recombinant; tags: N-terminal GST; dsDNA, one strand shown
# Chain of ELF4 (Q99607 whole entry): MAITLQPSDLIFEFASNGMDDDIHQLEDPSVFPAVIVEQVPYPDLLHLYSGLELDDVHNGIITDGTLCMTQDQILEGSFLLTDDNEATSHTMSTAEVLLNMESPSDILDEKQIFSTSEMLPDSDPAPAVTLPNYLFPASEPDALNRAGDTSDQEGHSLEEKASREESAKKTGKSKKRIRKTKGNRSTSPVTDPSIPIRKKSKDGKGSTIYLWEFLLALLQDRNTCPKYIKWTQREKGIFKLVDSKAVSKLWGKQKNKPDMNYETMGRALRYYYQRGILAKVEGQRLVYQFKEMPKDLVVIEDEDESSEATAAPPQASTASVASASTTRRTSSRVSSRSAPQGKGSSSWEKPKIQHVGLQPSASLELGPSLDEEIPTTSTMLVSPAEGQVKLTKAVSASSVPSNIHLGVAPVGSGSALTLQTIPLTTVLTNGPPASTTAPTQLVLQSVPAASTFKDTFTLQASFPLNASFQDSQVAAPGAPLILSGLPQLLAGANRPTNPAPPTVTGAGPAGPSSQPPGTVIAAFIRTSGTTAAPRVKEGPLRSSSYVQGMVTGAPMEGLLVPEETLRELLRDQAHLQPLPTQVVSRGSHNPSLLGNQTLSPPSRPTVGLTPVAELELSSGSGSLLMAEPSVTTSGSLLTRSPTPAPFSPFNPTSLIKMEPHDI
# How it was run: as §1
# ELK4 = molecular target: T9, ELK4 (Homo sapiens, UniProt P28324-2 1-405); conditions: protein: recombinant; tags: N-terminal GST; dsDNA, one strand shown
# T9 sequence: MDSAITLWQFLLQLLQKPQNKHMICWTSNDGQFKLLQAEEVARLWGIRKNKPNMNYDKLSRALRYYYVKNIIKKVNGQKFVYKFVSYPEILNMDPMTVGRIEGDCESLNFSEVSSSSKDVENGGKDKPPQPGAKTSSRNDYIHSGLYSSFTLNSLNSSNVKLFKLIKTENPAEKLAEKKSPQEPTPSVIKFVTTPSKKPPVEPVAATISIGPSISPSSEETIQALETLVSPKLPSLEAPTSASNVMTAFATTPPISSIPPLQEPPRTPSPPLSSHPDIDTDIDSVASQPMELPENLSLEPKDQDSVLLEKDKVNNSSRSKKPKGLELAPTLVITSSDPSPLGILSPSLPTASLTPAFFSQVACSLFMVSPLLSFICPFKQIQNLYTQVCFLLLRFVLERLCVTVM
# How it was run: as §1
# ETV2 = molecular target: T10, ETV2 (Homo sapiens, UniProt O00321 1-342); conditions: protein: recombinant; tags: N-terminal GST; dsDNA, one strand shown
# T10 sequence: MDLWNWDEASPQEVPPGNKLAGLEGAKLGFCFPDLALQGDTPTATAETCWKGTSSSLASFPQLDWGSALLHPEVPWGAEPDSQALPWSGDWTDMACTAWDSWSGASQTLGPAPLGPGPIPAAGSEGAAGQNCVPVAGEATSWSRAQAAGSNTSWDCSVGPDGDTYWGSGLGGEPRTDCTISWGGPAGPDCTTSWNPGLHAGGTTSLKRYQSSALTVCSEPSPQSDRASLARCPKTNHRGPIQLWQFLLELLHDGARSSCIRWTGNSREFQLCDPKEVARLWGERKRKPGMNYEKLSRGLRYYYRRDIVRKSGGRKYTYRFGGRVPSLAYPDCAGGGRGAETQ
# How it was run: as §1
# ELF3 = molecular target: T11, ELF3 (Homo sapiens, UniProt P78545 1-371); conditions: protein: recombinant; tags: N-terminal GST; dsDNA, one strand shown
# T11 sequence: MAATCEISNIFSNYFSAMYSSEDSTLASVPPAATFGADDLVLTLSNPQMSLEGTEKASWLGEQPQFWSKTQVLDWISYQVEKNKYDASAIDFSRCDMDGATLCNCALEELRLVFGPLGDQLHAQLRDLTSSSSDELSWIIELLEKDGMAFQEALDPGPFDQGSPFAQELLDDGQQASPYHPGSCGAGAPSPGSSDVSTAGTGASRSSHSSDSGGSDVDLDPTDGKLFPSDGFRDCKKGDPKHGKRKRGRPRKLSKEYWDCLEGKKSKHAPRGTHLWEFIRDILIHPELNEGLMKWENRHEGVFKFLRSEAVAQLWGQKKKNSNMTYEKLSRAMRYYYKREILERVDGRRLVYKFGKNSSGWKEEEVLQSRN
# How it was run: as §1
# CRX = CRX (Homo sapiens, UniProt O43186 1-299); conditions: protein: recombinant; tags: N-terminal GST; dsDNA, one strand shown
# Chain of CRX (O43186 whole entry): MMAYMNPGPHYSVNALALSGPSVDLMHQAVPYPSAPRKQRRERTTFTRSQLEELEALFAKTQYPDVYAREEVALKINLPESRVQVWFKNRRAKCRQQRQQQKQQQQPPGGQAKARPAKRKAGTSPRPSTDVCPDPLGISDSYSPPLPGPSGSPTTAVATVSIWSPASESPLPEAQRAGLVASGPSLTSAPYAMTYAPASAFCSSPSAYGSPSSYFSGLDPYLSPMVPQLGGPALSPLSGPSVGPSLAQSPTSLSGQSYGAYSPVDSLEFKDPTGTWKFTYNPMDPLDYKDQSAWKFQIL
# How it was run: as §1
# ETV1 = ETV1 (Homo sapiens, UniProt P50549 1-477); conditions: protein: recombinant; tags: N-terminal GST; dsDNA, one strand shown
# Chain of ETV1 (P50549 whole entry): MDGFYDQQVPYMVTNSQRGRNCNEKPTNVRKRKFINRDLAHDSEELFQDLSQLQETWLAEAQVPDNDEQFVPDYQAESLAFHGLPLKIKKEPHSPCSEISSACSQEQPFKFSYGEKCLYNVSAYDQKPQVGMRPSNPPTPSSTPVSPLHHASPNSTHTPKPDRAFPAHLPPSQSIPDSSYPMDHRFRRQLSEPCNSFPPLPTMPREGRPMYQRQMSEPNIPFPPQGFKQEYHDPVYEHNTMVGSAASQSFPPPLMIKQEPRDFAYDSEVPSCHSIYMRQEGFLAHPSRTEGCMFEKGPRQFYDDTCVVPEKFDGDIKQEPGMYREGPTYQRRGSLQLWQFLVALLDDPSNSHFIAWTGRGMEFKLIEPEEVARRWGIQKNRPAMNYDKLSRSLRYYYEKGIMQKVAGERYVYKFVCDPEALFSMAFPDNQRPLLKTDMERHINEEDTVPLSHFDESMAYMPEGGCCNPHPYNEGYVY
# How it was run: as §1
sequence,measurement,setting,value
TCGTCT,binding signal,FLI1,"1.52 fold enrichment (6-mer frequency, TF over GST control)"
same,binding signal,ELK1,"1.34 fold enrichment (6-mer frequency, TF over GST control)"
same,binding signal,GABPA,"1.43 fold enrichment (6-mer frequency, TF over GST control)"
same,binding signal,ERG,"1.34 fold enrichment (6-mer frequency, TF over GST control)"
same,binding signal,ELF1,"1.4 fold enrichment (6-mer frequency, TF over GST control)"
same,binding signal,EHF,"1.38 fold enrichment (6-mer frequency, TF over GST control)"
same,binding signal,SPI1,"1.26 fold enrichment (6-mer frequency, TF over GST control)"
same,binding signal,SPIB,"1.42 fold enrichment (6-mer frequency, TF over GST control)"
same,binding signal,ELK3,"1.23 fold enrichment (6-mer frequency, TF over GST control)"
same,binding signal,FEV,"1.3 fold enrichment (6-mer frequency, TF over GST control)"
same,binding signal,ETV5,"1.33 fold enrichment (6-mer frequency, TF over GST control)"
same,binding signal,HSF1,"1.46 fold enrichment (6-mer frequency, TF over GST control)"
same,binding signal,SPIC,"1.27 fold enrichment (6-mer frequency, TF over GST control)"
same,binding signal,ELF4,"1.35 fold enrichment (6-mer frequency, TF over GST control)"
same,binding signal,ELK4,"1.32 fold enrichment (6-mer frequency, TF over GST control)"
same,binding signal,ETV2,"1.36 fold enrichment (6-mer frequency, TF over GST control)"
same,binding signal,ELF3,"1.52 fold enrichment (6-mer frequency, TF over GST control)"
same,binding signal,CRX,"1.37 fold enrichment (6-mer frequency, TF over GST control)"
same,binding signal,ETV1,"1.41 fold enrichment (6-mer frequency, TF over GST control)"

# Source: article PMC7862700, “An all-to-all approach to the identification of sequence-specific readers for epigenetic DNA modifications on cytosine”
